Compounds without any hit were thinned out: in the full panel of roughly 83,000, 20% have a hit.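 The endpoint reported here, percent growth, reads 100 for growth as untreated, 0 for no net growth and -100 for all cells dead.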 A number with no mark means an inactive call. Active and inactive are the calls of the source. How the source made its calls: active means growth percent below 10; inactive means the rest.
Experiments:
Test in all cases: NCI-60 one-dose screen, 48 h (100 = growth as untreated, 0 = no growth, -100 = all killed)
Details in all cases: 10 µM unless noted
SR leukemia = tested on: SR leukemia
RPMI-8226 leukemia = tested on: RPMI-8226 leukemia
OVCAR-8 ovarian = tested on: OVCAR-8 ovarian
OVCAR-5 ovarian = tested on: OVCAR-5 ovarian
OVCAR-4 ovarian = tested on: OVCAR-4 ovarian
SK-OV-3 ovarian = tested on: SK-OV-3 ovarian
IGROV1 ovarian = tested on: IGROV1 ovarian
OVCAR-3 ovarian = tested on: OVCAR-3 ovarian
HS 578T breast = tested on: HS 578T breast
NCI/ADR-RES ovarian = tested on: NCI/ADR-RES ovarian

| SMILES | growth (SR leukemia) | growth (RPMI-8226 leukemia) | growth (OVCAR-8 ovarian) | growth (OVCAR-5 ovarian) | growth (OVCAR-4 ovarian) | growth (SK-OV-3 ovarian) | growth (IGROV1 ovarian) | growth (OVCAR-3 ovarian) | growth (HS 578T breast) | growth (NCI/ADR-RES ovarian) |
| --- | --- | --- | --- | --- | --- | --- | --- | --- | --- | --- |
| Nc1ccc(-c2ccc(N)c(S(=O)(=O)O)c2)cc1S(=O)(=O)O | 153% | 110% | 116% | 116% | 108% | 103% | 120% | 108% | 113% | 114% |
| CCCCCCCCc1cc(Cl)c(O)c(Cl)c1 | 83.1% | 98.3% | 103% | 101% | 115% | 101% | 133% | 101% | 98.7% | 103% |
| Oc1ccc2ccccc2c1N=Nc1nccs1 | -10% (active) | 2.25% (active) | 14.9% | 45.3% | 16.2% | 51.6% | 184% | 1.47% (active) | 213% | -22.6% (active) |
| COC(=O)Nc1nc2ccc(C3(c4ccc(F)cc4)OCCO3)cc2[nH]1 | 25.2% | 10.4% | 21.1% | 47.5% | 68.4% | 22% | 29.8% | 4.74% (active) | 37.7% | 24.2% |
| Cc1cc(C(N)=O)cc(C)c1C(=O)OCCCl | 89.6% | 111% | 102% | 108% | 103% | 105% | 111% | 99.5% | 97% | 107% |
| S=C1SCN(Cc2cccs2)CN1Cc1cccs1 | 59.3% | 58% | 104% | 98.8% | 94.4% | 108% | 106% | 111% | 91.1% | 108% |
| O=C1/C(=C/c2ccccc2)CCC/C1=C\c1ccccc1 | 67.4% | -3.31% (active) | 91.7% | 120% | 94.1% | 99.6% | 80% | 65.1% | 101% | 95.2% |
| O=C1c2ccccc2C(=O)c2c(O)c(Cl)cc(O)c21 | 62% | 96.4% | 58.2% | 92.6% | 84.3% | 99.5% | 81.1% | -17.9% (active) | 106% | 93.7% |
| CCCCCCCCCCCC[n+]1ccc2ccccc2c1 | -29.7% (active) | -53.7% (active) | -37% (active) | 7.35% (active) | -17.2% (active) | -26.2% (active) | -51.9% (active) | -70.3% (active) | 15.1% | 54.2% |
| O=Nc1ccc2ccccc2c1O | 60.1% | 70% | 6.45% (active) | 81.8% | 35.2% | 95% | 53.2% | 2.86% (active) | 51% | 6.37% (active) |
| O=C1Nc2ccc(Br)cc2C1=O | 81.9% | 96.4% | 100% | 103% | 93.2% | 93.9% | 97.9% | 90.5% | 95.7% | 108% |
| Oc1c(Cl)cc(Cl)cc1C=NCC1CCC(CN=Cc2cc(Cl)cc(Cl)c2O)CC1 (stereo not given) | 52.3% | 76.7% | 90% | 114% | 75.2% | 88.5% | 69.6% | 83.5% | 92.7% | 85.2% |
| Oc1ccc(Nc2ccc3ccccc3c2)cc1 | 50.4% | 58.6% | 59.8% | 71.5% | 60.2% | 89.3% | 58.1% | 69.8% | 87.6% | 41.8% |
| N=C(N)Sc1cccc[n+]1[O-] | 4.61% (active) | 7.12% (active) | 45.6% | 98.2% | 15.7% | 85.3% | 46.5% | 21.7% | 82.9% | 53.5% |
| Cc1c(O)ccc(SC#N)c1C | 105% | 96.6% | 102% | 97.3% | 107% | 108% | 110% | 90.8% | 124% | 106% |
| O=[n+]1c2ccccc2n([O-])c2cc(Cl)ccc21 | 1.27% (active) | 73.8% | 43% | 108% | 40.3% | 87.7% | 65.6% | 44.6% | 88.8% | 59.6% |
| CCCCCCCCCCCC1N=C(N)N=C(N)N1c1cccc(Br)c1 (stereo not given) | -29.2% (active) | -40% (active) | -14.6% (active) | -32.8% (active) | 55.4% | 32.6% | -30.2% (active) | -28.6% (active) | 18.9% | 105% |
| CCN(CC)CC(O)c1cc(-c2ccc(Cl)cc2)nc2cc(Cl)ccc12 (stereo not given) | -12.3% (active) | 34.4% | 38% | 14.2% | 53.3% | 60% | 10.3% | 56.8% | 40.6% | 29.8% |
| O=C1/C(=C/c2ccccn2)CCc2ccccc21 | 51.2% | 14.6% | 109% | 108% | 104% | 86.6% | 114% | 109% | 98.1% | 106% |
| NCCCN(CCCN)CCCNCc1c2ccccc2c(CNCCCN(CCCN)CCCN)c2ccccc12 | 96.6% | 91.7% | 98.5% | 108% | 99.8% | 100% | 114% | 107% | 92.6% | 93.9% |
| O=[N+]([O-])c1ccc(C(Br)c2ccc([N+](=O)[O-])cc2)cc1 | 7.81% (active) | 66.1% | 63.2% | 124% | 64.3% | 97.3% | -53.2% (active) | 110% | 107% | 91.5% |
| O=C(c1ccccc1)c1cc2ccccc2oc1=O | 107% | 84.3% | 96.9% | 102% | 95.2% | 100% | 64.8% | 107% | 90.6% | 100% |
| CCOC(=O)C1=NN(c2ccccc2)C(=O)/C1=C\N1C(=O)/C(=C/c2cccc(O)c2)SC1=S | 83.3% | 88.1% | 95.8% | 121% | 98.8% | 99.8% | 96% | 106% | 94% | 99.3% |
| CCCCCCCCCCCCN1C(C)=CS/C1=C\C=C\c1scc(C)[n+]1CCCCCCCCCCCC | -4.71% (active) | -11.3% (active) | -8.26% (active) | 61% | 34.2% | 50.3% | 42.8% | 31.9% | 76.6% | 68% |
| CCOC(=O)c1c(C)[nH]c2ccc(O)cc12 | 101% | 89.5% | 97.6% | 130% | 107% | 99.2% | 103% | 105% | 92% | 101% |
| O=C(CCl)N(c1ccccc1)c1ccccc1 | 101% | 109% | 96.3% | 117% | 111% | 114% | 115% | 109% | 102% | 108% |
| Oc1ccc(Cl)cc1C(c1cc(Cl)ccc1O)C(Cl)(Cl)Cl | -25.2% (active) | 11.5% | 29.6% | 8.25% (active) | 20.6% | 32% | 56% | -16.9% (active) | 0.476% (active) | 4.17% (active) |
| C=C(C(N)=O)C(N)C(=O)O (stereo not given) | 83.4% | 104% | 108% | 113% | 115% | 112% | 99.8% | 105% | 114% | 112% |
| CCCCC(CCc1ccc([N+](=O)[O-])cc1)(C(C)=O)C(=O)OCC (stereo not given) | 63.5% | 96.2% | 104% | 105% | 89.5% | 112% | 101% | 96.4% | 92% | 104% |

— PubChem BioAssay (NCI)
